Where “and” joins values, the source holds several entries; their conditions need not be identical. Equal entries are not always repeated. Compounds without any hit were thinned out: in the full panel of roughly 83,000, 20% have a hit.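 Each cell line was grown in a 96-well plate and treated with one concentration of compound for 48 hours. Values below 10 were considered active.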 Values without a mark were called inactive. Calls of active or inactive are those of the source.

The subject of the test is MDA-MB-468 breast. Description: NCI-60 one-dose screen, 48 h (100 = growth as untreated, 0 = no growth, -100 = all killed). Conditions: 10 µM unless noted.
For `O=C(N/N=C/c1cc2ccccc2c2ccccc12)c1cc(O)c(O)c(O)c1`, the growth is 64.9%. As for `O=C(NC(=O)c1ccc(F)c(Cl)c1)NC1CC1`, the figure is 103% and 87.4%; as for `CCC(O)c1ccc(Br)cc1NC(=O)c1cccc(Cl)c1` (centres undefined), 4.57% (active). As for `CCCCCN1C=C/C(=C\C(=O)N2CCCc3ccccc32)c2ccccc21`, the figure is 40%; as for `COc1ccc(-c2n[nH]nc2-c2cc3ccccc3s2)cc1O`, 40.8%; as for `CCOc1ccc(C(=O)NCC(C)C)cc1`, 105%. As for `COc1c(O)c(O)cc2c3c(oc12)CC(c1ccc2c(c1)OCO2)CC3=O` (centres undefined), the figure is 79.9%; as for `CC(C)(C)n1cc(-c2ccnc(NCCCNS(=O)(=O)c3ccc(Cl)cc3)c2)c(-c2cccc(F)c2)n1`, 48.4%.

As to `COc1ccc(C2=Cc3ccc(OC(C)=O)cc3OC2)cc1`, the growth was 67.4%. As for `COc1cc(NC(=O)CCSc2nc3ccc(Cl)cc3c(=O)n2Cc2ccccc2)cc(OC)c1OC`, the growth is 93%. As for `COc1cc2nc(N3CCCC3)nc(NCc3ccccc3)c2cc1OC`, the figure is 45.2%; as for `CN1C2CCC1/C(=C\c1ccc(Cl)cc1)C1=C2[C@@H](c2ccc(Cl)cc2)C(C#N)=C(N)O1` (some centres undefined), 77.9%; as for `C[C@]12C=CC(=O)C=C1CCC1C2[C@@H](O)C[C@@]2(C)C1CC[C@]2(O)C(=O)COC(=O)CCC(=O)O` (some centres undefined), 115%. Regarding `CC(C)(C)c1cc(C(C)(C)C)cc(S(=O)(=O)Nc2cc3ccccc3cc2C(=O)NCCN)c1`, the growth is -69.6% (active). For the compound `C=CCN(C)S(=O)(=O)/N=C1\NC(=O)NC1=C(Cl)Cl`, the growth is 28.7%. As for `CCCCCCCCc1ccc(OCCOCC[N+](C)(C)CC)cc1` (tested in a mixture with another compound), the figure is -11.3% (active). As for `CCCn1cnc2c(c1=N)C(c1ccc(Cl)cc1)c1sc3c(CC)cccc3c1O2` (centres undefined), the figure is 5.23% (active); as for `C[C@H]1[C@H](C)CC[C@]2(C(=O)O)CC[C@]3(C)C(=CC[C@@H]4[C@@]5(C)C[C@@H](Cc6cn([C@@H]7O[C@H](CO)[C@@H](O)[C@H](O)[C@H]7O)nn6)[C@H](O)C(C)(C)[C@@H]5CC[C@]43C)[C@H]12`, 94.1%. As for `C[C@H]1[C@H]2C3=CC[C@@H]4[C@@]5(C)C/C(=C/c6ccco6)C(=O)C(C)(C)[C@@H]5CC[C@@]4(C)[C@]3(C)CC[C@@]2(C(=O)N2CCOCC2)CC[C@@H]1C`, the figure is 59.5%; as for `O=C1OCC2=C1C(c1cccc(C(F)(F)F)c1)c1cc3c(cc1N2CCO)OCCO3` (centres undefined), 13.5%. Consider `COc1cc(C(=O)c2cc(C(C)=O)c3c(C)cccn23)cc(OC)c1OC`, for which the growth is 81.8%. As for `Cn1cc(-c2csc(-c3cn(CCCN4CCOCC4)c4ccc(F)cc34)n2)c2cccnc21`, the figure is 49.3%; as for `COc1cc2oc(-c3cccc(C(=O)Nc4ccc(Cl)cc4)c3)cc(=O)c2c(OC)c1OC`, 43.6%. As for `O=C1c2cccnc2C(=O)c2c1c(C(=O)NCCn1ccnc1)c1ccccn21`, the figure is -6.68% (active). As for `O=S(=O)(NCCCNc1cc(-c2cn(-c3ccccc3)nc2-c2ccccc2)ccn1)c1ccc(C(F)(F)F)cc1`, the figure is 40.7%; as for `Cc1nc2cnc(N)c(C#Cc3cncc(C(=O)Nc4ccc(Cl)c(C(F)(F)F)c4)c3)c2nc1C`, 72.6%. Regarding `NC(CSC(c1ccccc1)(c1ccccc1)c1ccccc1)C(=O)O` (centres undefined), the growth was 32.7%. As for `CNc1ccc(Cl)cc1S(=O)(=O)c1ccccc1[N+](=O)[O-]`, the figure is 72.7%; as for `CN(C)c1ccc(Cc2ccc(N(C)C)cc2Cl)c(Cl)c1`, 88.7%; as for `N#Cc1c(-c2ccccn2)[nH]c(=S)[nH]c1=O`, 110%. In the case of `COC(=O)[C@@H](OC)[C@@H]1Cc2cc3cc(OC4CC(OC5CC(O)C(O)C(C)O5)C(O)C(C)O4)c(C)c(O)c3c(O)c2C(=O)[C@H]1OC1CC(OC2CC(OC3CC(C)(O)C(O)C(C)O3)C(O)C(C)O2)C(O)C(C)O1` (some centres undefined), the growth was -45.6% (active). As for `CSc1ccc(N=C=C(c2ccccc2)c2ccccc2)cc1`, the figure is 97.1%; as for `Cc1ccc(-c2nc3nc(-c4ccc(F)cc4)nc(N4CCNCC4)c3o2)cc1`, 54.3%. As for `C=C1CC[C@@H]2[C@](C)(COC(C)=O)[C@H](OC(C)=O)CC[C@@]2(C)[C@@H]1CC(NCc1ccc(F)cc1)C1=CCOC1=O` (some centres undefined), the figure is 27.5%; as for `Cn1cc(-c2nonc2-c2c[nH]c3ccc(F)cc23)c2cccnc21`, -7.39% (active); as for `O=C(/C=C\c1ccc(Cl)c(Cl)c1)c1ccccc1`, 79.8%. As for `CCN1CCN(c2ccc(Nc3ncnc4c3nnn4CCc3cc(OC)cc(OC)c3)cc2)CC1`, the figure is 76.1%. In the case of `COc1cccc2cc(-c3cc4ccccc4[nH]3)c(=NC(=O)c3ccc(Cl)cc3)oc12`, the growth was 75%. As for `COc1cccc(/C(C)=N/NC(=O)CSc2nc3ccccc3c(=O)n2CCc2ccc(S(N)(=O)=O)cc2)c1`, the figure is 35.3%.
